From PubChem BioAssay (NCATS) come the findings set out here.

Where “and” joins values, the source holds several entries; their conditions need not be identical. Equal values may be shown once. Records with an inconclusive call do not appear. Unmarked numbers belong to inactive results. Calls of active or inactive are those of the source. The call rests on the fitted dose curve; in most records, active means well fitted curve in the direction sought with a large enough effect; inconclusive means small, poorly fitted or top-dose-only effect, or another doubt; inactive means no such curve, though single readings can be large; an effect the other way counts as inactive or inconclusive.
Further: nearly all actives have a fitted effect of over 70% in size.
On the % scale 0 is the no-effect control and ±100 the full control effect; potency means the concentration at half of the fitted maximal effect.

A short description of the first assay: Primary qHTS for inhibitors of nuclear receptor binding SET domain protein 2 (NSD2) in an isogenic RCH-ACV NSD2 p.E1099K mutant (9B) (AID 1645876). Conditions: RCH-ACV NSD2 E1099K (9B) viability, CellTiter-Glo, 72 h; series mostly up to 44.9 µM; activity change, negative = viability loss: at the top concentration. Background: qHTS replaces the single test concentration by a dilution series.
Regarding `COc1ccc2cc(OCC3(C(=O)O)CN(C(=O)c4ccc(F)cc4)C3)ccc2c1`, the compound was classed as inactive.
In the case of `CO[C@@H]1COCC[C@@H]1N[C@@H]1CC[C@@](C(=O)N2CCc3ncc(C(F)(F)F)cc3C2)(C(C)C)C1`, the “activity change, negative = viability loss” value was 4.65% [at 17.3 µM].
As for `CN(C)C/C=C/C(=O)Nc1ccc(C(=O)Nc2cccc(Nc3ncc(Cl)c(-c4c[nH]c5ccccc45)n3)c2)cc1`, the Potency is 18.3 nM (active) and 52.5 nM (active).
In the case of `CC1(C)C(=O)C(C)(C)c2cc(C(=O)Nc3ccc(C(=O)O)cc3)ccc21`, the “activity change, negative = viability loss” value was -15.1%.
Turning to `O=C(c1ccccn1)c1cnn2c(-c3ccncc3)ccnc12`, the outcome was inactive.
Same read-out and setting: the same measure for `O=C1NC(=Nc2ccccc2F)S/C1=C\c1ccc(C(=O)O)cc1`: “inactive”.
Turning to `CNC(=O)COC(=O)NCCC1CCN(c2cccc(C)n2)CC1`, the “activity change, negative = viability loss” value was -3.9%.
Regarding `CNC(=O)c1ccc(Nc2ncc(C(F)(F)F)c(NCc3nccnc3N(C)S(C)(=O)=O)n2)cc1`, the Potency is 2.58 µM (active) and 1.66 µM (active).
As for `C=C1CC[C@@H]2[C@](C)(CO)[C@H](O)CC[C@@]2(C)[C@@H]1C/C=C1/C(=O)OC[C@H]1O`, the Potency was 8.33 µM (active).
Take `O=c1c2cccnc2n(-c2cccc([N+](=O)[O-])c2)c(=O)n1Cc1ccncc1`: the “activity change, negative = viability loss” value is 4.7%.
For `NS(=O)(=O)OC[C@@H]1C[C@@H](n2ccc3c(N[C@H]4CCc5ccccc54)ncnc32)C[C@@H]1O`, the Potency was 325 nM (active) and 409 nM (active) and 525 nM (active).
Take `N[C@@H](CC(=O)N1CCn2c(nnc2C(F)(F)F)C1)Cc1[nH]nc2c(F)c(F)ccc12`: the “activity change, negative = viability loss” value was -1.61%.
Still for that read-out and setting: the same measure for `CCOC(=O)[C@H](CCc1ccccc1)CC1(C(=O)N[C@H]2CCc3ccccc3N(CC(=O)O)C2=O)CCCC1`: -4.6%.
As for `O=C(O)c1n[nH]c2c1C[C@H]1C[C@@H]21`, the call was inactive.
`Cc1cc(N2CCCCC2)nc2ccccc12`: the “activity change, negative = viability loss” value was 2.91%.
As for `CCNC(=O)[C@H]1O[C@H](n2cnc3c(NCC(c4ccccc4)c4ccccc4)nc(C(=O)NCCNC(=O)NC4CCN(c5ccccn5)CC4)nc32)[C@H](O)[C@@H]1O`, the call was inactive.
The same measure, in the same setting: the same measure for `CCc1c(CC(N)=O)c2cc(OCCCP(=O)(O)O)ccc2n1Cc1ccccc1`: “inactive”.
`CN(C)c1cccc(-c2c3c(=O)n(-c4ccccc4Cl)[nH]c3cc(=O)n2C)c1`: the “activity change, negative = viability loss” value was 7.01%.
As for `Cc1cc(C)c(S(=O)(=O)N(Cc2ccc(-c3cccc(S(C)(=O)=O)c3)cc2)Cc2ccc(C(F)(F)F)o2)c(C)c1`, the compound was called inactive.
As for `CC1(C)CCC(C)(C)c2cc([C@@H](O)C(=O)Nc3ccc(C(=O)O)cc3F)ccc21`, the “activity change, negative = viability loss” value was -22.7%.
The same measure, in the same setting: in the case of `CN1CCC(c2c[nH]c3ccc(NC(=O)c4ccc(F)cc4)cc23)CC1` it was -2.46%.
With `CCC(CC)n1ccc2c(C(=O)NCc3c(C)cc(C)[nH]c3=O)cc(C#N)cc21`, the “activity change, negative = viability loss” value is -4.75%.
As to `FC(F)(F)c1cc(C(F)(F)F)c2ccc3nc(-c4nnco4)cn3c2n1`, the compound was classed as inactive.
For `COCCCNCC1COc2ccccc2O1` (configuration not stated), the “activity change, negative = viability loss” value is -7.24%.
Regarding `CC(=O)N1CCN(NC(=O)c2ccc(F)cc2)CC1`, the call was inactive.
The same measure, in the same setting: the same measure for `C[C@@H](Nc1cc(NS(=O)(=O)N2CCC2)nc(SCc2cccc(F)c2F)n1)[C@@H](O)CO`: “inactive”; for `O=C1N(CC2CCCCN2)CCN1c1ccccc1` (configuration not stated): “inactive”.
As to `Cc1[nH]cnc1C1CCN(c2nc3cccc4c3n2CCC4=O)CC1`, the “activity change, negative = viability loss” value was -2.88%.
On the same count and under the same terms, the same measure for `CO[C@@H](Cc1ccc(OCCc2nc(-c3ccccc3)oc2C)c2ccsc12)C(=O)O`: -10.1%.
With `CC1(C)CC(=O)N(CCCCN2CCN(c3ncccn3)CC2)C(=O)C1`, the result was inactive.
For `COc1cc(NC(=O)c2ccccn2)ccc1Cl`, the “activity change, negative = viability loss” value is -17.2%.
For the compound `CC(C)Nc1cc(-c2c[nH]c(C(=O)N[C@H](CO)c3cccc(Cl)c3)c2)c(Cl)cn1`, the Potency is 20.5 µM (active) and 2.95 µM (active).
In the case of `Cc1nn(C)c(COc2ccc(N3CCN(S(=O)(=O)N(C)C)CC3)cc2)c1-c1cccc2c(CCCOc3cccc4ccccc34)c(C(=O)O)n(CCN3CCOCC3)c12`, the Potency result was “inactive”.
As to `Cc1nc2c(-c3cnc(N)nc3)nc(N3CCOCC3)nc2n1C(C)C`, the Potency is 72.8 nM (active) and 132 nM (active).
Same read-out and setting: the same measure for `CON(C)C(=O)N1N=C(c2cc(F)ccc2F)S[C@@]1(CCCN)c1ccccc1`: 9.2 nM (active) and 14.8 nM (active).
Regarding `CNC(=O)O[C@H]1COc2ccc(N3CCN(C4COC4)CC3)cc2[C@@H]1NC(=O)c1ccc(F)cc1`, the compound was called inactive.
`O=C(COc1ccc(Cl)cc1)NC1CCC(NC(=O)COc2ccc(Cl)cc2)CC1` (configuration not stated): the “activity change, negative = viability loss” value was -8.09%.
On to `C[C@H]1CN(C[C@H](Cc2ccccc2)C(=O)NCC(=O)O)CC[C@@]1(C)c1cccc(O)c1`, for which the compound was classed as inactive.
As to `CCCCNC(=O)[C@@H]1Cc2ccccc2N1C(=O)[C@@H](N)CC`, the “activity change, negative = viability loss” value was 4.91%.
`COc1ccc(C)c2sc(NC(=O)c3ccncc3)nc12`: the “activity change, negative = viability loss” value is -4.67%.

The nature of another assay: Primary qHTS for inhibitors of nuclear receptor binding SET domain protein 2 (NSD2) in an RCH-ACV wild type WT cells (2C) (AID 1645877). Conditions: RCH-ACV (leukaemia line) NSD2 WT (2C) viability, CellTiter-Glo, 72 h; series mostly up to 44.9 µM; activity change, negative = cell killing: at the top concentration.
`COc1ccc2cc(OCC3(C(=O)O)CN(C(=O)c4ccc(F)cc4)C3)ccc2c1`: the “activity change, negative = cell killing” value was 7.38%.
Regarding `CO[C@@H]1COCC[C@@H]1N[C@@H]1CC[C@@](C(=O)N2CCc3ncc(C(F)(F)F)cc3C2)(C(C)C)C1`, the “outcome” value was “inactive [at 17.3 µM]”.
Turning to `CN(C)C/C=C/C(=O)Nc1ccc(C(=O)Nc2cccc(Nc3ncc(Cl)c(-c4c[nH]c5ccccc45)n3)c2)cc1`, the Potency was 18.3 nM (active) and 46.8 nM (active).
As for `CC1(C)C(=O)C(C)(C)c2cc(C(=O)Nc3ccc(C(=O)O)cc3)ccc21`, the “activity change, negative = cell killing” value was 3.9%.
The same measure, in the same setting: the same measure for `O=C(c1ccccn1)c1cnn2c(-c3ccncc3)ccnc12`: 1.8%.
`O=C1NC(=Nc2ccccc2F)S/C1=C\c1ccc(C(=O)O)cc1`: the call was inactive.
On the same count and under the same terms, in the case of `CNC(=O)COC(=O)NCCC1CCN(c2cccc(C)n2)CC1` it was “inactive”.
As for `CNC(=O)c1ccc(Nc2ncc(C(F)(F)F)c(NCc3nccnc3N(C)S(C)(=O)=O)n2)cc1`, the Potency was 2.05 µM (active) and 1.86 µM (active).
On the same count and under the same terms, the same measure for `C=C1CC[C@@H]2[C@](C)(CO)[C@H](O)CC[C@@]2(C)[C@@H]1C/C=C1/C(=O)OC[C@H]1O`: 7.42 µM (active).
As for `O=c1c2cccnc2n(-c2cccc([N+](=O)[O-])c2)c(=O)n1Cc1ccncc1`, the compound was called inactive.
Consider `NS(=O)(=O)OC[C@@H]1C[C@@H](n2ccc3c(N[C@H]4CCc5ccccc54)ncnc32)C[C@@H]1O`, for which the Potency is 365 nM (active) and 515 nM (active) and 525 nM (active).
On to `N[C@@H](CC(=O)N1CCn2c(nnc2C(F)(F)F)C1)Cc1[nH]nc2c(F)c(F)ccc12`, for which the “activity change, negative = cell killing” value was 2.5%.
Same read-out and setting: in the case of `CCOC(=O)[C@H](CCc1ccccc1)CC1(C(=O)N[C@H]2CCc3ccccc3N(CC(=O)O)C2=O)CCCC1` it was -9.21%.
As for `O=C(O)c1n[nH]c2c1C[C@H]1C[C@@H]21`, the outcome was inactive.
Consider `Cc1cc(N2CCCCC2)nc2ccccc12`, for which the compound was called inactive.
On the same count and under the same terms, in the case of `CCNC(=O)[C@H]1O[C@H](n2cnc3c(NCC(c4ccccc4)c4ccccc4)nc(C(=O)NCCNC(=O)NC4CCN(c5ccccn5)CC4)nc32)[C@H](O)[C@@H]1O` it was “inactive”.
Still for that read-out and setting: in the case of `CCc1c(CC(N)=O)c2cc(OCCCP(=O)(O)O)ccc2n1Cc1ccccc1` it was “inactive”.
For `CN(C)c1cccc(-c2c3c(=O)n(-c4ccccc4Cl)[nH]c3cc(=O)n2C)c1`, the “activity change, negative = cell killing” value was 2.98%.
As to `Cc1cc(C)c(S(=O)(=O)N(Cc2ccc(-c3cccc(S(C)(=O)=O)c3)cc2)Cc2ccc(C(F)(F)F)o2)c(C)c1`, the compound was classed as inactive.
For the compound `CC1(C)CCC(C)(C)c2cc([C@@H](O)C(=O)Nc3ccc(C(=O)O)cc3F)ccc21`, the “activity change, negative = cell killing” value is -23%.
Still for that read-out and setting: the same measure for `CCC(CC)n1ccc2c(C(=O)NCc3c(C)cc(C)[nH]c3=O)cc(C#N)cc21`: 1.09%; for `FC(F)(F)c1cc(C(F)(F)F)c2ccc3nc(-c4nnco4)cn3c2n1`: 0.197%.
Same read-out and setting: the same measure for `COCCCNCC1COc2ccccc2O1` (configuration not stated): -0.873%.
As to `CC(=O)N1CCN(NC(=O)c2ccc(F)cc2)CC1`, the compound was classed as inactive.
On to `C[C@@H](Nc1cc(NS(=O)(=O)N2CCC2)nc(SCc2cccc(F)c2F)n1)[C@@H](O)CO`, for which the outcome was inactive.
On the same count and under the same terms, the same measure for `O=C1N(CC2CCCCN2)CCN1c1ccccc1` (configuration not stated): “inactive”.
On to `Cc1[nH]cnc1C1CCN(c2nc3cccc4c3n2CCC4=O)CC1`, for which the “activity change, negative = cell killing” value is -2.11%.
For the compound `COc1cc(NC(=O)c2ccccn2)ccc1Cl`, the “activity change, negative = cell killing” value is -13.7%.
On to `CC(C)Nc1cc(-c2c[nH]c(C(=O)N[C@H](CO)c3cccc(Cl)c3)c2)c(Cl)cn1`, for which the Potency is 8.17 µM (active) and 2.95 µM (active).
The same measure, in the same setting: the same measure for `Cc1nn(C)c(COc2ccc(N3CCN(S(=O)(=O)N(C)C)CC3)cc2)c1-c1cccc2c(CCCOc3cccc4ccccc34)c(C(=O)O)n(CCN3CCOCC3)c12`: “inactive”; for `Cc1nc2c(-c3cnc(N)nc3)nc(N3CCOCC3)nc2n1C(C)C`: 72.8 nM (active) and 132 nM (active); for `CON(C)C(=O)N1N=C(c2cc(F)ccc2F)S[C@@]1(CCCN)c1ccccc1`: 6.5 nM (active) and 13.2 nM (active).
For `CNC(=O)O[C@H]1COc2ccc(N3CCN(C4COC4)CC3)cc2[C@@H]1NC(=O)c1ccc(F)cc1`, the outcome was inactive.
Regarding `O=C(COc1ccc(Cl)cc1)NC1CCC(NC(=O)COc2ccc(Cl)cc2)CC1` (configuration not stated), the “activity change, negative = cell killing” value is -14%.
Consider `C[C@H]1CN(C[C@H](Cc2ccccc2)C(=O)NCC(=O)O)CC[C@@]1(C)c1cccc(O)c1`, for which the call was inactive.
Same read-out and setting: in the case of `CCCCNC(=O)[C@@H]1Cc2ccccc2N1C(=O)[C@@H](N)CC` it was “inactive”.
With `COc1ccc(C)c2sc(NC(=O)c3ccncc3)nc12`, the “activity change, negative = cell killing” value is -7.58%.
